This note sets out measurements from PubChem BioAssay (NCATS).

Experiment [1] concerns the target Peroxisome proliferator-activated receptor delta (Homo sapiens) (UniProt Q03181). Description: qHTS assay for small molecule antagonists of peroxisome proliferator-activated receptor delta signaling (AID 588535; active = well fitted inhibition curve with a large enough effect in the signal ratio, with a control signal flat, not every such curve was filed as active; the % refers to the signal ratio). The method, boiled down: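 Reporter: UAS-bla under PPAR-delta response element, HEK293T host. Medium: 2% charcoal/dextran FBS. Dosing: titration, 18 hrs, 37 C. Detection: CCF4, 2 hrs RT, 405 ex/460 and 530 em.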
For orientation: qHTS replaces the single test concentration by a dilution series.

The target of experiment [2] is Peroxisome proliferator-activated receptor gamma (Homo sapiens) (UniProt P37231). Nature of the experiment: qHTS assay for small molecule agonists of peroxisome proliferator-activated receptor gamma signaling (AID 588536; active = well fitted curve in the direction sought with a large enough effect in the signal ratio, with a control signal flat, not every such curve was filed as active; the % refers to the signal ratio;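 also: 0% = DMSO basal wells and 100% = rosiglitazone at 2 µM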). Put shortly: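 Ratiometric blue/green fluorescence (405 nm excitation; 460 and 530 nm emission) from CCF4-loaded HEK293 reporter cells serves as signal. Exposure to test compounds lasts 16 h at 37 C in medium containing 1% charcoal/dextran-treated serum.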
Peroxisome proliferator-activated receptor gamma (Homo sapiens), sequence (P37231 whole entry, looked up): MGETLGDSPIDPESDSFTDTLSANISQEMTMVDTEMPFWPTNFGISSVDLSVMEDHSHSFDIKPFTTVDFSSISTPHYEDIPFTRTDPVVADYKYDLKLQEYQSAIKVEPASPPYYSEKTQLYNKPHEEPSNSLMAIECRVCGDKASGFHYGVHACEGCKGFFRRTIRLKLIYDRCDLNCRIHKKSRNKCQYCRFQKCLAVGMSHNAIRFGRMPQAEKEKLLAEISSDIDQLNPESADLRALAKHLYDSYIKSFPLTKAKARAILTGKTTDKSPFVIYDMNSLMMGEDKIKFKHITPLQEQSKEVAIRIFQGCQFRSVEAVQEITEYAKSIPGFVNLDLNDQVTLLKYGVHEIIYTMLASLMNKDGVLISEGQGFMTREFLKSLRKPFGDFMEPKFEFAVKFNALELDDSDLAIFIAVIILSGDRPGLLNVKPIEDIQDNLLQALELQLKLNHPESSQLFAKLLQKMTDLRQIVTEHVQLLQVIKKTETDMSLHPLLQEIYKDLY

A short description of experiment [3]: qHTS assay for small molecule agonists of retinoid X receptor alpha signaling (AID 588544; calls by dose curve;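 as to activation: 0% = DMSO basal wells and 100% = reference agonist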). The conditions noted are these: HEK293T RXRa-UAS-bla, beta-lactamase reporter, 18 h; 530 nm emission.
Experiment [4] concerns the target Retinoic acid receptor RXR-alpha (Homo sapiens) (UniProt P19793). Described as above.
Experiment [5] addresses Thyroid hormone receptor beta (Homo sapiens) (UniProt P10828). Description: qHTS assay for small molecule agonists of thyroid hormone receptor beta signaling (AID 588545; calls by dose curve). The method, boiled down:
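Cells (2500/well) were seeded, incubated 4 hrs at 37 C, dosed with a compound series, incubated 18 hrs, loaded with CCF4 dye for 2 hrs at RT, then read for fluorescence. Data were scaled between DMSO (0%) and 10 nM T3 (100%).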

A short description of experiment [6]: qHTS assay for small molecule antagonists of retinoid X receptor alpha signaling (AID 588546; active = well fitted inhibition curve with a large enough effect in the signal ratio, with a control signal flat, not every such curve was filed as active; the % refers to the signal ratio;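 also: cells stimulated with 9-cis-retinoic acid as agonist; % is scaled to controls: 0 for no effect and ±100 for the full control effect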). The conditions noted are these: HEK293T RXRa-UAS-bla, beta-lactamase ratio, antagonist mode; measured here: W530 green channel, cytotoxicity proxy. The method, boiled down:
(§1)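 Beta-lactamase reporter inhibition, read as CCF4 fluorescence ratio (ex 405, em 460/530 nm) after 2 h at RT. HEK293T UAS-bla cells, 2500/well, were stimulated with 9-cis-RA at 500 or 100 nM final alongside test compound for 18 h at 37 C.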

In experiment [7] the target is Retinoic acid receptor RXR-alpha (Homo sapiens) (UniProt P19793). The description is as above. The note with it: HEK293T RXRa-UAS-bla, beta-lactamase ratio, antagonist mode. Put shortly:
as §1

For experiment [8], the target named is Thyroid hormone receptor beta (Homo sapiens) (UniProt P10828). Nature of the experiment: qHTS assay for small molecule antagonists of thyroid hormone receptor beta signaling (AID 588547; active = well fitted inhibition curve with a large enough effect in the signal ratio, with a control signal flat, not every such curve was filed as active; the % refers to the signal ratio;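 also: cells stimulated with 0.4 nM T3 agonist during compound exposure; series mostly up to about 77 µM; % is scaled to controls: 0 for no effect and ±100 for the full control effect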). The note with it: TR-UAS-bla HEK293, beta-lactamase ratio, antagonist mode, 18 h. The method, boiled down: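 TR-UAS-bla GripTite HEK293 cells in 2% charcoal/dextran FBS medium were preincubated 4 h at 37 C, given compound (0.59 nM to 92 uM) plus 0.4 nM T3 (final) for 18 h, then CCF4 for 2 h at RT; Hill fit gave IC50.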
Thyroid hormone receptor beta (Homo sapiens), sequence (P10828 whole entry, looked up): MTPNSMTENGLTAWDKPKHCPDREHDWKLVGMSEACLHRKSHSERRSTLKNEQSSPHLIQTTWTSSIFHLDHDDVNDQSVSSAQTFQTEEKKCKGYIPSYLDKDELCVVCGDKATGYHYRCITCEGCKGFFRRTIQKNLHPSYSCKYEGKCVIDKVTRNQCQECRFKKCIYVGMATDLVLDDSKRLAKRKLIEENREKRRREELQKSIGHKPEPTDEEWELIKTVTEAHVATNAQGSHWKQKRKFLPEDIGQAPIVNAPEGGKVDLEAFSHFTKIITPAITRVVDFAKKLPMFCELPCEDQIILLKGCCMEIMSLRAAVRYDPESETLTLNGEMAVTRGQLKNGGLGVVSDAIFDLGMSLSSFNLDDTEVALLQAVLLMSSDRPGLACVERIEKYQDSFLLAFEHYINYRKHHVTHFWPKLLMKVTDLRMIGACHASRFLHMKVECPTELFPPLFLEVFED

For experiment [9], the target named is Voltage-gated inwardly rectifying potassium channel KCNH2 (Homo sapiens) (UniProt Q12809). Nature of the experiment: qHTS Assay for Small Molecule Inhibitors of the Human hERG Channel Activity (AID 588834).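 Also: top concentration of the series differs between compounds; % is scaled to controls: 0 for no effect and ±100 for the full control effect; lower thallium flux fluorescence means stronger hERG block; nearly all actives have a fitted effect of over 50% in size.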 Put shortly:
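Measured: FluxOR fluorescence after thallium stimulation in U2OS cells transduced with hERG by baculovirus. Compounds pre-incubated around 10 min; medium Opti-MEM with 2% FCS. AC50 from Hill equation.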

Experiment [10] is described as follows: qHTS assay for small molecule agonists of the antioxidant response element (ARE) signaling pathway (AID 651741; active = well fitted activation curve with a large enough effect in the signal ratio; the % refers to the signal ratio; also: potency is read from the fitted curve at half-maximal effect). The method, boiled down: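 Compounds in DMSO are pinned onto HepG2 ARE-bla cells (2,000/well) that were preincubated 5 h; plates stay 16 h at 37 C, then beta-lactamase activity is detected with LiveBLAzer B/G substrate by fluorescence.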
Experiment [11] in a line: qHTS assay for small molecule activators of the p53 signaling pathway (AID 651743; active = well fitted activation curve with a large enough effect in the signal ratio, not every such curve was filed as active; the % refers to the signal ratio; also: series mostly up to about 92 µM; % of control where 0% means no effect). The conditions noted are these: HCT-116 p53RE-bla, beta-lactamase FRET ratio, 16 h; activation: stronger effect = higher value. The method, boiled down:
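Cell-based beta-lactamase reporter (p53 response elements, HCT-116 background). After a 5-hour preincubation, cells received compound for 16 hours at 37 C; substrate development ran 2 hours at room temperature.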

Experiment [12] can be described thus: qHTS assay for small molecule activators of the nuclear factor-kappa B (NF-kB) signaling pathway (AID 651749; active = well fitted activation curve with a large enough effect in the signal ratio; the % refers to the signal ratio; also: series mostly up to about 77 µM; % of control where 0% means no effect). The conditions noted are these: NF-kB-bla ME-180 cells, beta-lactamase FRET ratio, 16 h; activation: stronger effect = higher value. Put shortly:
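Screening used 2,000 ME-180 reporter cells per well exposed to pinned compound (23 nL) or DMSO; after 16 hr at 37C, beta-lactamase expression under NF-kB control was assessed through FRET.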

Experiment [13] is described as follows: qHTS assay for small molecule disruptors of the mitochondrial membrane potential - 1 hr assay (AID 651754; calls by dose curve; also: % is scaled to controls: 0 for no effect and ±100 for the full control effect; nearly all actives have a fitted effect of over 35% in size). The method, boiled down: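 HepG2 cells, attached overnight, were exposed to compound for 1 hr at 37C, then stained 30 min with a potentiometric dye. Ratio of red aggregate (590nm) to green monomer (535nm) fluorescence reports membrane potential; collapse shifts signal toward green.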

In experiment [14] the target is Tumor necrosis factor (Homo sapiens) (UniProt P01375). Description: qHTS assay to identify small molecules that stimulate Tumor Necrosis Factor-alpha (TNF-alpha) secretion (AID 651757; active = well fitted curve in the direction sought with a large enough effect in the signal ratio; the % refers to the signal ratio; also: 0% is about no effect). Put shortly:
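THP-1 cells (3000/well) exposed to compounds 17 hrs at 37 C. Secreted TNF-alpha detected by HTRF with cryptate- and XL665-labeled anti-TNF-alpha antibodies after 3 hr at room temperature.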

The nature of experiment [15]: qHTS assay for environmental chemicals that activate the Aryl hydrocarbon Receptor (AhR) signaling pathway (AID 651777). Also: % of control where 0% means no effect; nearly all actives have a fitted effect of over 15% in size. The conditions noted are these: 1A2-DRE human hepatoma cells, luciferase, 24 h; activation: stronger effect = higher value. The method, boiled down:
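Quantitative HTS in stably transfected human liver-derived cells whose luciferase gene sits downstream of the CYP1A2 promoter and dioxin response element. After 24 hr exposure at 37 C, One-Glo luminescence was measured.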

Experiment [16] addresses Peroxisome proliferator-activated receptor alpha (Homo sapiens) (UniProt Q07869). Nature of the experiment: qHTS assay for small molecule agonists of the peroxisome proliferator-activated receptor alpha (PPARalpha) signaling pathway (AID 651778). Also: % of control where 0% means no effect. The conditions noted are these: PathHunter PPARalpha complementation, chemiluminescence, 6 h; stronger effect = higher value. The method, boiled down:
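Cells plated at 2,000/well and held overnight at 37 C, 5% CO2, then compound added by pin tool for 6 hr; after PathHunter detection reagent and 60 min at room temperature, chemiluminescence from enzyme complementation was read.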

The target of experiment [17] is Nuclear receptor ROR-gamma (Homo sapiens) (UniProt P51449). Nature of the experiment: qHTS assay for small molecule antagonists of the retinoid-related orphan receptor gamma (ROR-gamma) signaling pathway (AID 651802).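 Also: luciferase reporter luminescence driven by ROR response element; series mostly up to about 92 µM; % is scaled to controls: 0 for no effect and ±100 for the full control effect; nearly all actives have a fitted effect of over 60% in size.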 Put shortly:
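CHO cells with TET-inducible ROR-gamma and RORE-luciferase reporter, dosed then doxycycline-induced. After 16 h at 37C, One-Glo luminescence read; decreased signal indicates antagonism.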

Experiment [18] in a line: qHTS assay for small molecule agonists of the antioxidant response element (ARE) signaling pathway measured by Nrf2-dependant transcriptional activity (AID 720636; active = well fitted curve in the direction sought with a large enough effect in the repeat runs; an effect the other way counts as inactive or inconclusive; also: % of control where 0% means no effect). Put shortly: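 Quantitative HTS format in HepG2 cells stably expressing an ARE-luciferase reporter; 16 hr compound treatment at 37 C, luciferase signal detected with ONE-Glo.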
A short description of experiment [19]: qHTS assay for small molecule antagonists of the retinoid-related orphan receptor gamma (ROR-gamma) signaling pathway - cell viability counter screen (AID 720652; active = well fitted curve in the direction sought with a large enough effect in the repeat runs; an effect the other way counts as inactive or inconclusive;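 also: series mostly up to about 92 µM; compound exposure lasted 16 hr before ATP read; % is scaled to controls: 0 for no effect and ±100 for the full control effect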). The method, boiled down: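 CHO cells carrying TET-inducible ROR and RORE-luciferase reporter, plated 5 hr, then dosed with compound plus doxycycline. After 16 hr at 37 C, viability read as intracellular ATP by CellTiter-Glo luminescence.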

The nature of experiment [20]: qHTS assay for small molecule agonists of the antioxidant response element (ARE) signaling pathway measured by Nrf2-dependant transcriptional activity - cell viability counter screen (AID 720653; active = well fitted curve in the direction sought with a large enough effect in the repeat runs; an effect the other way counts as inactive or inconclusive; also: % is scaled to controls: 0 for no effect and ±100 for the full control effect). The note with it: ARE-bla HepG2 viability, CellTiter-Glo ATP luminescence, 16 h; stronger effect = lower value. Put shortly: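 ARE-bla HepG2 cells (2,000/well) rested 5 hrs at 37C/5% CO2, then exposed to compounds in DMSO for 16 hrs. Viability was read in the same wells as intracellular ATP by luminescence, 30 min at room temperature after reagent addition.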

A short description of experiment [21]: qHTS assay for cell viability of HEK293 cells (AID 743288). Also: % is scaled to controls: 0 for no effect and ±100 for the full control effect; nearly all actives have a fitted effect of over 50% in size. The conditions noted are these: ATP luminescence (CellTiter-Glo), 18 h; max response: stronger effect = lower value. The method, boiled down: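 The Tox21 protocol used parental HEK293 cells treated for 18 h at 37 C with compounds delivered by pintool; ATP-coupled luminescence after 30 min at room temperature gave viability.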

The nature of experiment [22]: qHTS assay for cell viability of the p53RE-bla HCT-116 cell line (AID 743292). Also: % is scaled to controls: 0 for no effect and ±100 for the full control effect; nearly all actives have a fitted effect of over 55% in size. Put shortly:
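Viability of compound-treated p53RE-bla HCT-116 cells is taken from ATP-dependent luciferase luminescence. Treatment lasts 16 h at 37 C after a 5 h settling period; detection follows 30 min at room temperature.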

For experiment [23], the target named is Nuclear receptor subfamily 1 group I member 2 (Rattus norvegicus) (UniProt Q9R1A7). Nature of the experiment: qHTS assay for small molecule activators of the rat pregnane X receptor (rPXR) signaling pathway (AID 651751; call rule not given here; also: 0% is about no effect). The note with it: rPXR reporter cells, luciferase (One-Glo), 24 h.
Nuclear receptor subfamily 1 group I member 2 (Rattus norvegicus), sequence (Q9R1A7 whole entry, looked up): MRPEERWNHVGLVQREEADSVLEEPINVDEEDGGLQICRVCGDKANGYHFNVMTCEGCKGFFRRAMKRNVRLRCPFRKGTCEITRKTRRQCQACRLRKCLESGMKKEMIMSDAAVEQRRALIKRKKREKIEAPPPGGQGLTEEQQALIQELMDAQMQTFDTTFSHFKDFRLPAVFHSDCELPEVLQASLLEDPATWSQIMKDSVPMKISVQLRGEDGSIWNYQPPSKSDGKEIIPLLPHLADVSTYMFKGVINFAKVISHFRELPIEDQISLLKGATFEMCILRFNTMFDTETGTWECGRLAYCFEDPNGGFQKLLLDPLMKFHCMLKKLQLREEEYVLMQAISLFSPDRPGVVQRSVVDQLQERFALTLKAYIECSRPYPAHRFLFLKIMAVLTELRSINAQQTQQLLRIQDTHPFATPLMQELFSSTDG
Experiment [24] is described as follows: qHTS assay for small molecule activators of the human pregnane X receptor (PXR) signaling pathway (AID 720659; call rule not given here; also: 0% is about no effect).

“And” between values parts separate entries of the source, which are not always exact repeats. Identical values can stand only once. Inconclusive results are not listed. The source made the active and inactive calls. Unless noted, calls follow the shape of the dose curve; as a rule, active = well fitted curve in the direction sought with a large enough effect; inconclusive = small, poorly fitted or top-dose-only effect, or another doubt; inactive = no such curve, though single readings can be large; an effect the other way counts as inactive or inconclusive.

Retinoic acid receptor RXR-alpha (Homo sapiens), sequence (P19793 whole entry, looked up): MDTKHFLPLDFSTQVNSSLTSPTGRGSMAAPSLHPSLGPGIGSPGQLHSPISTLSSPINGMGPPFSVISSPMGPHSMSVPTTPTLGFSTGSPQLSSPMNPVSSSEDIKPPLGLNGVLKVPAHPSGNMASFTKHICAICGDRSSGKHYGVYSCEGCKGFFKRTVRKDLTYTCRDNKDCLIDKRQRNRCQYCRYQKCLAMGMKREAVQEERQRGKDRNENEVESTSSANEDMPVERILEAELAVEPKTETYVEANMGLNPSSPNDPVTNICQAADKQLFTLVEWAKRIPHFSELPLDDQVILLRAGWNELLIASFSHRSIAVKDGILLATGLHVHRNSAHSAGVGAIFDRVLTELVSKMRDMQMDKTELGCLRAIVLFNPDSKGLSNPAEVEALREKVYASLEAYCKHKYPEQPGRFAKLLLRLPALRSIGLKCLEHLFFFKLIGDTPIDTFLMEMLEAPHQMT
Peroxisome proliferator-activated receptor delta (Homo sapiens), sequence (Q03181 whole entry, looked up): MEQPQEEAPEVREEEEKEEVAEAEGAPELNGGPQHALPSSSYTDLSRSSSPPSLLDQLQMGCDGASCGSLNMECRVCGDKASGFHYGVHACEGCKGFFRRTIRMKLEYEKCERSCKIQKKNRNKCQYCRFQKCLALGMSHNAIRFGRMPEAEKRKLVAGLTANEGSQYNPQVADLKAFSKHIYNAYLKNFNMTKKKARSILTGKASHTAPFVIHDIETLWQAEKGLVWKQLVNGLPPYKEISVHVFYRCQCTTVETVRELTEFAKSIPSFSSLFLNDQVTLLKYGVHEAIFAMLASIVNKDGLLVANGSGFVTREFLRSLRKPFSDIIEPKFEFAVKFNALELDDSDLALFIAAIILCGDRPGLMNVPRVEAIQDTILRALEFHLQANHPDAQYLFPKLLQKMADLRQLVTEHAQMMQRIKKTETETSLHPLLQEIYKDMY
Peroxisome proliferator-activated receptor alpha (Homo sapiens), sequence (Q07869 whole entry, looked up): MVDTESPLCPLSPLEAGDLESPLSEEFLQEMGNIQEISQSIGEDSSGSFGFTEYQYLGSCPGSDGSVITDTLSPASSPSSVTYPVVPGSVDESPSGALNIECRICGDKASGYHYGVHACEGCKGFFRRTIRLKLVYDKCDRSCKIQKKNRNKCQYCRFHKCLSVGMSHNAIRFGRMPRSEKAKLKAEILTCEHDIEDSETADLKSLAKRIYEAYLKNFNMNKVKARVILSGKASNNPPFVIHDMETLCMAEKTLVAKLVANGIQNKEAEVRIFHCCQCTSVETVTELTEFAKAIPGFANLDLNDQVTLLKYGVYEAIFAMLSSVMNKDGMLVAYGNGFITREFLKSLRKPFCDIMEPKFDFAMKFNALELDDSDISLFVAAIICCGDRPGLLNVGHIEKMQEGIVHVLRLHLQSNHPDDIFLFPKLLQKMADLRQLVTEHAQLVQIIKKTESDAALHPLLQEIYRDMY
Nuclear receptor ROR-gamma (Homo sapiens), sequence (P51449 whole entry, looked up): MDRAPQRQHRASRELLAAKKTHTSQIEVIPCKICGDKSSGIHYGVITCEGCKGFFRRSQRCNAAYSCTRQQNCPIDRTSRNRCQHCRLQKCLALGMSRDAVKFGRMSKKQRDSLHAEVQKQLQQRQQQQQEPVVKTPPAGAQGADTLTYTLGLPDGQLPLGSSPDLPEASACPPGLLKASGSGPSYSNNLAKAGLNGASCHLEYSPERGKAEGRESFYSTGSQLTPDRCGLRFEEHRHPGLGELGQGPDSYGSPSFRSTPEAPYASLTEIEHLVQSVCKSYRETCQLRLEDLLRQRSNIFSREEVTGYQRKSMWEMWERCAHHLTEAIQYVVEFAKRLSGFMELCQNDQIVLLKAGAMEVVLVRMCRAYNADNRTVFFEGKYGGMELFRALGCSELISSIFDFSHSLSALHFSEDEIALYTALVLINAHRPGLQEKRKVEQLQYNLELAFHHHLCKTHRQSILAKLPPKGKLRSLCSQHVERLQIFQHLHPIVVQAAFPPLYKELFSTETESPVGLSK
Voltage-gated inwardly rectifying potassium channel KCNH2 (Homo sapiens), sequence (Q12809 whole entry, looked up): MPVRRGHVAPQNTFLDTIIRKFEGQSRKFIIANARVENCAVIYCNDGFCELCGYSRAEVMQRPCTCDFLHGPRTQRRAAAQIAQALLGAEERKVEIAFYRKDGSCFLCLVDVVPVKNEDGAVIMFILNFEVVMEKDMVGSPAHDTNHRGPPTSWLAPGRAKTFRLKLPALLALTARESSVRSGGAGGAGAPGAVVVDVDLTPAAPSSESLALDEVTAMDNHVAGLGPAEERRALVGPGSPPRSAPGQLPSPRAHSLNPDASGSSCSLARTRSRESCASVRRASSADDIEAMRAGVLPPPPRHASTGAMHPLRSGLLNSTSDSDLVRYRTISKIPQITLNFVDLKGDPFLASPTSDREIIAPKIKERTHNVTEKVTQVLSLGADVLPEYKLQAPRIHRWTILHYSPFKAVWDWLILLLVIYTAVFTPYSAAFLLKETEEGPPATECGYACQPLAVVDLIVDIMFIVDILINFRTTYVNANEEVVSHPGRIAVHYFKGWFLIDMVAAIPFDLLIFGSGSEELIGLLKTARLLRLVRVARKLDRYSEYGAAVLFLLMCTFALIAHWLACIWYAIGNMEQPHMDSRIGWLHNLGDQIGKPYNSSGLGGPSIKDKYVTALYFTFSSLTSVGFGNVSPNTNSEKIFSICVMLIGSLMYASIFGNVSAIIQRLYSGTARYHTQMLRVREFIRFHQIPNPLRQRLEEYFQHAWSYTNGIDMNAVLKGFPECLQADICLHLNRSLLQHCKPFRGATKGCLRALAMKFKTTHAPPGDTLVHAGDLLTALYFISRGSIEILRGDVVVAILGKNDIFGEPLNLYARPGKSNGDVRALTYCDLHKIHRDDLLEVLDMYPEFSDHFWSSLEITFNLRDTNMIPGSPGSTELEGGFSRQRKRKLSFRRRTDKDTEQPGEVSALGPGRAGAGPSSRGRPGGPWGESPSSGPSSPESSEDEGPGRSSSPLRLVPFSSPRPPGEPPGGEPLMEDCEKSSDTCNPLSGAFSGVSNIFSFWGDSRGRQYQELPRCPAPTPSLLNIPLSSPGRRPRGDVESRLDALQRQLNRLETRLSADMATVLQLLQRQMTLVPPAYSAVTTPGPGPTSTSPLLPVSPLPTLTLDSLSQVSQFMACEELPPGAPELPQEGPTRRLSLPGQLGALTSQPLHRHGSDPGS
Tumor necrosis factor (Homo sapiens), sequence (P01375 whole entry, looked up): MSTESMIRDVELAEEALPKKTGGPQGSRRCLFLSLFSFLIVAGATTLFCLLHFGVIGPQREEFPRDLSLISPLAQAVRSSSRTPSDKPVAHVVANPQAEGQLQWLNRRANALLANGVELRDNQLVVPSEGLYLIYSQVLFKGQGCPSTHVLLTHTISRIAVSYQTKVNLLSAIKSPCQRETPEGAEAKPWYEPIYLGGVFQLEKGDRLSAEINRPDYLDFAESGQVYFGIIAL

As to `CCC[CH2][Sn]([Cl])([Cl])[Cl]`, the Potency result in [1], in [4], in [9], in experiment [13], in experiment [17] and in [19] was “inactive” throughout. For the same molecule, in experiment [22], the Potency entry was “inactive”. For the same molecule, the outcome in [2], in experiment [5], in [14], in experiment [18] and in experiment [24] was inactive. The max response was -13.2% and -14.8% in [3]; -9.08% and -6.63% in experiment [6]; -1.26% (inactive) and -2.57% (inactive) in experiment [7]; 0.179% (inactive) and -1.51% (inactive) in experiment [16]; -3.93% (inactive) and 8.73% (inactive) in experiment [20]; 9.1% (inactive) and -10.4% (inactive) in [21]. Moreover, in experiment [23], the max response is 2.08% (inactive) and 0.146% (inactive). Further, the activity change % (negative = inhibition) in experiment [8] is 9.88% (inactive). Moreover, the Potency in experiment [10] is 13.3 µM (active). Besides, the activation was 0.255% (inactive) and 3.17% (inactive) in experiment [11]; -0.955% (inactive) and -1.49% (inactive) in [12]; 0.348% (inactive) and 0.965% (inactive) in experiment [15].
